Screening data as filed in PubChem.
An excerpt weighted towards active compounds, which were near 21% of everything screened.
AMA1 RON2 block = qHTS for Inhibitors of AMA1-RON; Towards Development of Antimalarial Drug Lead: Primary Screen | Plasmodium falciparum AMA1 (3D7) - RON2 peptide interaction | AlphaScreen AMA1-biotinylated RON2 peptide binding | Potency, µM (doses to about 58.2 µM), inactives show at the top dose activity change, negative = inhibition, most hits filed as inhibitors | 360,000 tested, 0.2% active;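 note: potency is the fitted concentration of half-maximal effect; 0% = vehicle wells and -100% = peptide control; nearly all actives have a fitted effect of over 45% in size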
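AMA1 (3D7) with his tag at 25 nM final met compounds first, then biotinylated RON2 peptide at 25 nM; detection used donor plus acceptor beads, 10 µg/mL apiece, read by AlphaScreen after 30 min at room temperature.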
CHX counter = Cycloheximide Counterscreen for Small Molecule Inhibitors of Shiga Toxin | max response, % | 300,000 tested, 12% active | cell reporter, cycloheximide protein synthesis inhibition counterscreen; in the data active = max response mostly above about 13%, no sharp cut-off; inactive = mostly below about 14%; note: read at 38.3 µM for the half of the compounds with a filed dose; 0% is about no effect
Pf growth 96h = Primary qHTS for delayed death inhibitors of the malarial parasite plastid, 96 hour incubation; P. falciparum luciferase reporter growth, 96 h; Potency, µM (doses to about 28.7 µM), for the others: at the highest dose activity change, negative = inhibition, usual class: inhibitors; 320,000 tested, 6.9% active; AID 504834, 2011; note: potency is the fitted concentration of half-maximal effect; % is set by controls: 0 for no effect and ±100 for the full control effect
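Delayed-death screen, second-generation endpoint: infected erythrocytes, 2% hematocrit, 0.05% parasitemia final; 96 hours at 37 C, 5% CO2; luciferase detection reagent; luminescence decrease equals reduced growth.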
HCV inhibitor = qHTS Assay for Inhibitors of Hepatitis C Virus (HCV); Huh7.5.1 HCVcc-Cre infection, luciferase reporter, 44 h; Potency, µM (top dose mostly 41.8 µM), inactives show at the top dose activity change, negative = inhibition, hits mostly inhibitors; 340,000 tested, 3.4% active; note: potency is the fitted concentration of half-maximal effect; % is set by controls: 0 for no effect and ±100 for the full control effect
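Reporter virus HCVcc-Cre (~0.5 moi) infects cells exposed to compound; seeding density 1,000 cells/well with 4 h settling beforehand. Luminescence, 15 sec read, taken 44 h post-infection following a 15 min RT substrate incubation.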
Pf growth 48h = Primary qHTS for delayed death inhibitors of the malarial parasite plastid, 48 hour incubation; P. falciparum luciferase growth in erythrocytes, 48 h; Potency, µM (highest dose often 28.7 µM), inactives show top-dose activity change, negative = inhibition, most hits filed as inhibitors; AID 504832, 2011; 310,000 tested, 5.9% active; note: potency is the fitted concentration of half-maximal effect; % is set by controls: 0 for no effect and ±100 for the full control effect
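First compound was added to culture medium, then infected red cells at 0.1% parasitemia and 2% hematocrit (final). After incubation at 37 C under 5% CO2, luciferase detection reagent was dispensed and light output recorded.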
Shiga inhibitor = A qHTS for Small Molecule Inhibitors of Shiga Toxin. Vero cells, Shiga toxin protein synthesis inhibition reporter. inhibition, % at 38.7 µM. 290,000 tested, 9.2% active; in the data active = inhibition mostly above about 28%, no sharp cut-off; inactive = mostly below about 43%; note: 0% is about no effect
Numbers without * were called inactive; ? = inconclusive; / = no result given; + = active, no number; [ ] = remark or other dose. Unless noted, calls come from the whole dose curve; as a rule, active = well fitted curve in the direction sought with a large enough effect; inconclusive = small, poorly fitted or top-dose-only effect, or another doubt; inactive = no such curve, though single readings can be large; an effect the other way counts as inactive or inconclusive.

SMILES | AMA1 RON2 block | CHX counter | Pf growth 96h | HCV inhibitor | Pf growth 48h | Shiga inhibitor
CCn1c(/C=C/Nc2ccccc2)[n+](CC)c2cc(Cl)c(Cl)cc21 | -9.5% | -1.4 | ? | ? | 7.38µM* | -6.8
O=C(NCCc1c[nH]c2ccccc12)C1CCC(=O)N(CCc2cccc(F)c2)C1 (stereo not drawn) | 0.0% | -1.6 | ? | 13.9% | 60.6% | -21.9
CC(C)CCN1CCNC(=O)C1CC(=O)N(C)CCCN1CCOCC1 (stereo not drawn) | 14.3% | 4.9 | 88.5% | / | 37.2% | -16.0
Cc1ccc(-c2c3c(nc4sc(C(N)=O)c(N)c24)CCC3)cc1 | 78.3% | 29.3* | ? | ? | 29.2% | 95.2
C=CCSc1nnc2c(n1)OC(c1ccco1)Nc1ccccc1-2 (stereo not drawn) | 3.4% | 40.2* | 0.0% | 8.5% | 20.0% | +
CCN(CC)C(=O)CCSc1nnc(-c2ccncc2)o1 | -27.4% | -2.7 | 47.5% | 9.9% | 16.2% | -6.7
CCn1cc(C(=O)Nc2ccc(NC(=O)c3ccco3)cc2)c(=O)c2ccc(C)nc21 | 6.7% | -3.5 | 6.57µM* | ? | 22.2% | 13.5
CC(=O)c1c(C)[nH]c(C(=O)OCCOc2ccccc2)c1C | -7.0% | 22.6 | 373.7% | 8.91µM* | 465.8% | 46.6*
COc1ccc(NC(=O)NCC(C)CSc2ccc(C)cc2)c(OC)c1 (stereo not drawn) | -1.3% | 0.9 | ? | ? | -32.2% | -3.9
S=C(NCC1CCCO1)N1CCN(c2ccccc2)CC1 (stereo not drawn) | 2.4% | -3.0 | 4.65µM* | 5.3% | 30.8% | -4.7
COc1ccc(C2CC(c3ccccc3)=NN2C(=O)c2cccs2)cc1 (stereo not drawn) | 20.0% | 73.4* | ? | ? | ? | 75.3*
Cc1ccc(S(=O)(=O)c2cc3c(=O)n4cccc(C)c4nc3n(Cc3ccncc3)c2=N)cc1 | -16.4% | 1.0 | ? | -25.8% | ? | -4.6
COc1ccc(Cl)cc1NS(=O)(=O)c1ccc2c(c1)NC(=O)CCS2 | 1.2% | -0.5 | 7.38µM* | 0.0% | 17.2% | 10.0
C=CCNc1nc(N)c([N+](=O)[O-])c(Nc2cccc(Cl)c2)n1 | -9.9% | 1.3 | 7.4% | 2.82µM* | ? | 1.1
O=C(CSc1ccccn1)NCc1ccc2c(c1)OCO2 | -4.6% | 11.8* | ? | -2.4% | 65.0% | -7.6
COc1cc(/C=C/C(=O)NC(C)C)ccc1OCc1ccccc1 | 3.8% | -0.7 | -0.2% | ? | 13.1µM* | 38.1
c1ccc(-c2nnc(-c3ccccn3)nn2)nc1 | -69.6% | / | / | ? | / | /
COc1ccc(NC(=O)N2CCCC2C(=O)Nc2ccccc2F)cc1 (stereo not drawn) | -15.3% | -3.1 | 2.62µM* | 0.1% | 17.1% | 2.1
CCCNC(=O)c1cc(C2CCCCN2S(=O)(=O)c2ccccc2)on1 (stereo not drawn) | 6.3% | / | / | / | / | /
